Source: PubChem BioAssay (The Scripps Research Institute Molecular Screening Center)
Sampled rows, rich in hits. Any-hit rate of the full collection: about 1.8%.
PAD4 inh – blocks human protein arginine deiminase 4. AID 485272. inhibition, % at 6.36 µM. actives 0.41% (n = 330,000). recombinant PAD4, RCA probe fluorescence polarization. Q9UM07;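 active means percent inhibition above a cutoff equal to the mean of all tested compounds plus 3 SD, cut at about 15% in these data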;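 further: 0% = PAD4 with RCA probe and DMSO and 100% = probe without PAD4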
LYPLA2 inh – counter-screen for PME1 inhibitors: inhibitors of human LYPLA2. O95372. recombinant LYPLA2, FP-Rh probe fluorescence polarization. inhibition, % at 5.9 µM. actives 0.38% (n = 320,000). AID 2177;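 active means inhibition above the screen-wide mean plus 3 SD, limit set per campaign, cut at about 26% in these data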;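 further: 0% = LYPLA2 with DMSO and 100% = wells lacking LYPLA2 enzyme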
GSTO1 counter – GSTO1 inhibition, counter-screen for RBBP9 inhibitors; P78417; recombinant GSTO1, activity-based probe fluorescence polarization; inhibition, % at 5.96 µM; actives 1.1% (n = 300,000); AID 1974;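 active means inhibition above the campaign mean inhibition plus 3 SD, cut at about 35% in these data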;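 further: 0% = GSTO1-1 with DMSO and 100% = wells lacking GSTO1-1 enzyme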
PME-1 primary – PME-1 (human) inhibition. Q9Y570. recombinant PME-1, FP-Rh probe fluorescence polarization. inhibition, % at 5.9 µM. actives 0.53% (n = 320,000);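 active means inhibition above the campaign mean of all compounds plus 3 SD, cut at about 26% in these data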;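 further: competitive labeling of PME-1 active site by serine hydrolase directed probe; 0% = PME-1 with DMSO and 100% = wells lacking PME-1 enzyme; inhibitors block probe labeling so polarization falls and inhibition rises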
Target sequence (Q9Y570 whole entry, looked up): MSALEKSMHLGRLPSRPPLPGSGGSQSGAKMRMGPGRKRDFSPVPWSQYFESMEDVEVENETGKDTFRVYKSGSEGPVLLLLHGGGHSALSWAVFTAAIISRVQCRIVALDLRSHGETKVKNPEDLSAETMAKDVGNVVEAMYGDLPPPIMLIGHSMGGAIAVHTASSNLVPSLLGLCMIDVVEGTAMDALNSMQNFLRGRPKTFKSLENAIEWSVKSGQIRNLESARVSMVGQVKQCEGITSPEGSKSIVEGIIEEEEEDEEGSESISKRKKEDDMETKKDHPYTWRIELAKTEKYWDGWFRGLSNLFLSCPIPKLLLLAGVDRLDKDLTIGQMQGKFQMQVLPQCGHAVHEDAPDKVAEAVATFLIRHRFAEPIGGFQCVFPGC
LYPLA1 inh – blocks human lysophospholipase 1, a PME1 counter-screen; O75608; recombinant LYPLA1, FP-Rh probe fluorescence polarization; inhibition, % at 5.9 µM; actives 0.16% (n = 320,000); AID 2174;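 active means inhibition above the mean of all tested compounds plus 3 SD, set per campaign, cut at about 14% in these data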;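 further: inhibitors block serine hydrolase probe labeling of LYPLA1 so polarization falls; 0% = enzyme with DMSO and 100% = wells lacking LYPLA1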
Target sequence (O75608 whole entry, looked up): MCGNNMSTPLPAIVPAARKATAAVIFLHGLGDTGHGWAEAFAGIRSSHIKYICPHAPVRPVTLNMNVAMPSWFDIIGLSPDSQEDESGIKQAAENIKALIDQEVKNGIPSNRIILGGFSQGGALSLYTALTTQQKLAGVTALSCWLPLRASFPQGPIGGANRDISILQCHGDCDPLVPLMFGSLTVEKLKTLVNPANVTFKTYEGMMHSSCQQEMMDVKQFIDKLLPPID
Fam108B inh – counter-screen for RBBP9 inhibitors: inhibitors of mouse Fam108B. recombinant Fam108B, FP-Rh probe fluorescence polarization. inhibition, % at 9.51 µM. actives 0.33% (n = 300,000). AID 1947;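 active means inhibition above the screen mean inhibition plus 3 SD, computed separately per campaign, cut at about 18% in these data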;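 further: inhibitors lower polarization as less probe binds the enzyme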
Fam108b confirm – confirmation of mouse Fam108b serine hydrolase inhibitors; shares compounds with Fam108B inh; recombinant Fam108b, FP-Rh probe fluorescence polarization; inhibition, % at 9.51 µM; actives 44% (n = 930); AID 1978;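 active means inhibition above a limit from the primary screen, the mean over all compounds plus 3 SD, cut at about 19% in these data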;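 further: 0% = median of active Fam108b wells and 100% = catalytically dead S170A mutant; inhibitors free the probe so polarization falls as inhibition rises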
Fam108b ABPP HTS – inhibits mouse Fam108b in gel-based ABPP. shares compounds with Fam108B inh. actives 44% (n = 260). inhibition, % at 20 µM. AID 588649. recombinant Fam108b, fluorophosphonate probe; in the data active means inhibition above about 40%
GSTO1 inh conf – confirmation of human GSTO1 inhibitors | shares compounds with GSTO1 counter | recombinant GSTO1, probe fluorescence polarization | inhibition, % at 5.96 µM | actives 54% (n = 2,400) | AID 2176;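 active means inhibition above the primary screen's cutoff, its mean inhibition plus 3 SD, cut at about 35% in these data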;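 further: loss of polarization as inhibitors block binding of rhodamine sulfonate ester activity probe; 0% = GSTO1 with DMSO and 100% = wells lacking GSTO1 enzyme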
GSTO1 recomb ABPP – GSTO1 (human) inhibition by gel ABPP; shares compounds with GSTO1 counter; recombinant GSTO1, gel ABPP SE-Rh probe fluorescence; inhibition, % at 1 µM; actives 30% (n = 130); AID 463110;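 active means inhibition of the enzyme GSTO1 above about 75%, limit read from the data; inactive means inhibition below that limit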
PAD4 confirm – PAD4 (human) inhibition, confirmed; shares compounds with PAD4 inh; inhibition, % at 6.36 µM; recombinant PAD4, RCA probe fluorescence polarization; AID 488796; actives 28% (n = 1,200);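 active means mean inhibition across replicates above the hit cutoff set by the earlier primary screen, cut at about 15% in these data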;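 further: inhibitors block active-site labeling by the probe so polarization falls; 0% = PAD4 with probe and DMSO and 100% = probe without PAD4 enzyme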
Active calls of the source: *; / = no result shown.

SMILES	PAD4 inh	LYPLA2 inh	GSTO1 counter	PME-1 primary	LYPLA1 inh	Fam108B inh	GSTO1 inh conf	others
Cc1cc(C(=O)Nc2ccccc2)nn1C(C)(C)C	3	0	7	-1	-1	3	/
O=c1[nH]c(=O)n(Cc2ccccc2Cl)c(O)c1/C=C1/C=CC=N1	-19	-10	16	-30	-9	-2	/
Cc1ccccc1-n1c(O)c(C(c2ccncc2)c2c(O)n(-c3ccccc3C)c(=O)[nH]c2=O)c(=O)[nH]c1=O	-2	2	6	8	-2	2	/
Cc1cc(NC(=O)CCl)nn1C	1	2	85*	1	1	1	86*
COC(=O)C1C(O)C(C)C(O)C(C)/C=C\C=C(/C)C(=O)Nc2c(C)c(OC(C)=O)c3c(c2O)C(=O)C(C)=C2OCOC(=C23)/C(C)=C/C(C)(O)C(O)C(C)C1O (configuration not stated)	-9	-3	69*	1	0	2	/
COC(=O)C1=C(c2ccc3ccccc3c2)C[C@@H]2CC[C@H]1N2C(=O)N1CCC(C)CC1	0	0	/	-7	1	/	/
O=C(Cc1ccccc1F)N1CCN(CC(=O)N2CCCC2)CC1	4	/	/	/	/	/	/
COc1ccc(C2NCCc3[nH]cnc32)cc1 (configuration not stated)	-3	1	6	-1	1	-6	/
COc1cccc(N2C(=O)NC(=O)/C(=C/c3ccc([N+](=O)[O-])s3)C2=O)c1	-7	-6	44*	3	-3	9	36*
COC(=O)C1=C(c2ccc(F)cc2OCc2ccccc2)C[C@@H]2CC[C@H]1N2C(=O)NCc1cccc(C(F)(F)F)c1	-1	-10	/	-8	-6	/	/
Clc1ccccc1C1=NCc2nncn2-c2sc(Br)cc21	-2	5	1	9	0	-1	/
CCCCn1c(N)c(C(=O)NCc2cccs2)c2nc3ccccc3nc21	2	1	61*	8	-3	-1	82*
N[C@@H](CCl)C(=O)O	5	2	3	-5	0	3	/
COP(=O)(OC)C(NC(=O)/C=C/c1ccccc1)C(Cl)(Cl)Cl (configuration not stated)	-5	-2	39*	2	2	1	69*
O=C(c1ccc2nc(-c3ccco3)c(-c3ccco3)nc2c1)N1CCC2(CC1)OCCO2	38*	2	90*	-6	-5	23*	16	Fam108b confirm=9;PAD4 confirm=-5
CCCCCn1c(N)c(C(=O)NCCN2CCOCC2)c2nc3ccccc3nc21	-3	-6	4	10	2	8	/
CS(=O)(=O)N1CCN(C(=N)N[N+](=O)[O-])CC1	-4	1	-3	-1	-4	-2	/
Cc1cc(OC(C)C(=O)N[C@H](C(=O)O)c2ccccc2)c2c3c(c(=O)oc2c1)CCC3 (some centres not stated)	4	7	-5	3	0	4	/
CCN(CC)c1ccc(N=Cc2c(O)n(Cc3ccccc3)c(=O)[nH]c2=O)cc1	-14	-2	6	2	-2	2	/
CCCOC(=O)c1c(N)n(Cc2cccs2)c2nc3ccccc3nc12	-19	-4	42*	9	-6	-1	-2
CC(C)CC(C)N (configuration not stated)	1	4	/	-1	-4	/	/
O=C(O)c1cc[c]([Hg][Cl])cc1	22*	4	11	0	0	2	/
COC(=O)C1=C(c2cccc(Cl)c2)C[C@@H]2CC[C@H]1N2C(=O)NCC1CC1	2	0	/	1	1	/	/
Cc1cc(=O)[nH]c(CCl)n1	-4	1	67*	3	1	-1	90*	GSTO1 recomb ABPP=14
Cc1nc(Cl)sc1C(=O)Nc1ccc2ccccc2c1	2	-3	55*	-12	-7	-3	54*
SMILES	PAD4 inh	LYPLA2 inh	GSTO1 counter	PME-1 primary	LYPLA1 inh	Fam108B inh	GSTO1 inh conf	others
COC(=O)C1=C(c2ccc(Cl)c(C(F)(F)F)c2)C[C@@H]2CC[C@H]1N2C(=O)N1CCC(C)CC1	-3	-3	/	6	2	/	/
O=C(CN1CC=C(c2ccccc2)CC1)Nc1c(Cl)cccc1Cl	3	-1	1	36*	0	8	/
Cc1ccc(S(=O)(=O)N2CC2(C)CCl)cc1 (configuration not stated)	-4	-1	44*	-3	2	-3	67*	GSTO1 recomb ABPP=11
O=c1[nH]c(=S)[nH]c(O)c1N=Nc1ccc(S(=O)(=O)N2CCc3ccccc32)cc1	-9	-5	-10	36*	-1	10	/
NP(=O)(OCC(F)(F)F)Oc1cccc2ccccc12 (configuration not stated)	-4	0	0	15	0	-3	/
CCCCn1c(NC(=O)c2ccco2)c(C(=O)OCC)c2nc3ccccc3nc21	55*	13	87*	19	7	49*	87*	Fam108b confirm=49*;Fam108b ABPP HTS=35;PAD4 confirm=14
O=C(CN1CC=C(c2ccccc2)CC1)Nc1cc(Cl)ccc1Cl	0	-2	0	9	-3	-5	/
O=C(N/N=C/c1c(O)n(Cc2ccccc2)c(=O)[nH]c1=O)c1ccccc1O	-7	1	15	1	-5	21*	/	Fam108b confirm=42*;Fam108b ABPP HTS=0
CCN(CC)c1ccc(N=Cc2c(O)[nH]c(=O)[nH]c2=O)cc1	26*	6	56*	8	5	-1	1
Cc1noc(C)c1CC(=O)N1CCCC(N2CCN(c3ccccc3F)CC2)C1 (configuration not stated)	2	-3	2	1	-2	-1	/
O=[N+]([O-])c1cc(S(=O)(=O)c2ccc(O)c([N+](=O)[O-])c2)ccc1O	-6	7	40*	-1	0	16	49*
O=C1CN=C(c2ccccc2)c2c(sc3c2CCCC3)N1	-1	-3	-6	0	-5	-4	/
Cc1c(N=Nc2c(O)[nH]c(=S)[nH]c2=O)c(=O)n(-c2ccccc2)n1C	3	1	57*	-11	-1	-4	6
COC(=O)c1nc(-c2ccc3c(n2)C(=O)C(N)=C(OC)C3=O)c(N)c(-c2ccc(OC)c(OC)c2O)c1C	-9	-2	79*	66*	2	49*	88*	Fam108b confirm=63*;Fam108b ABPP HTS=0
